We go through five compounds from PubChem BioAssay.

One assay deals with Albumin (Bos taurus) (UniProt P02769). Kind of assay: bovine serum albumin binders on microarray, profiling panel, artefact control for SMM control protein annotation, biochemical, small-molecule microarray, Alexa647 label, 635/667 nm fluorescence (AID 1118).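 Note: score merges 667 nm emission intensity and signal-to-noise per printed compound spot.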 Conditions: BSA-A647 binding, fluorescence 635 nm, higher = more signal.
Assay [1] in a line: small-molecule microarray binders of probe aXIP, primary screen, biochemical, NeuroSMM set, 635/667 nm fluorescence (AID 1119).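 Note: probe is the protein aXip251-270 applied at 1 µg/mL to compound-printed slides; binding of probe to printed compounds measured as 667 nm fluorescence plus signal to noise.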 To be noted: higher = more signal, called active from +8 up or from −8 down.
Assay [2] is described as follows: small-molecule binders of probe aNOTCH3, primary screen, biochemical, small-molecule microarray, 635/667 nm fluorescence (AID 1120).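 Note: probe is a biotin-tagged antibody raised against NOTCH3 rather than NOTCH3 protein; score merges spot fluorescence near 667 nm with spot signal to noise.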 Conditions: higher = more signal.
A short description of assay [3]: small-molecule binders of probe aNOTCH2, primary screen, biochemical, small-molecule microarray, 635/667 nm fluorescence (AID 1121).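 Note: score merges feature fluorescence read at 667 nm with its signal to noise.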 Conditions: higher = more signal.
The target of assay [4] is Carbonic anhydrase 2 (Homo sapiens) (UniProt P00918). The assay is described as follows: CAII small-molecule binders, profiling panel, biochemical, small-molecule microarray, Alexa647-labelled CAII (AID 1122). To be noted: CAII-A647 binding fluorescence, higher = more signal.
The nature of assay [5]: COS7 lysate on small-molecule microarray, probe aHis, 635 nm (AID 1123).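 Note: z-score combines 667nm fluorescence intensity with signal-to-noise per printed compound spot.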 Conditions: COS7 cell lysate, fluorescence, higher = more signal.
The nature of assay [6]: compound binding in COS7 lysate, probe aLAP1, primary screen, cell lysate, small-molecule microarray (AID 1124).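 Note: lysate comes from COS7 cells expressing LAP1 and is applied at 0.3 µg/mL; score merges spot fluorescence near 667 nm with signal-to-noise over triplicate slides.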 Conditions: probe aLAP1, fluorescence, higher = more signal.
A further assay relates to Sam68 (KHDRBS1). Kind of assay: Sam68 small-molecule binders, primary screen, biochemical, small-molecule microarray, 635 nm fluorescence (AID 1125).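 Note: score merges 667 nm channel intensity with signal to noise over triplicate slides.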 Conditions: small-molecule microarray binding, higher = more signal.
Assay [7] has as its system Chordin-like protein 2 (CHRDL2). The assay is described as follows: CHRDL2 small-molecule binders, primary screen, biochemical, small-molecule microarray, 635 nm fluorescence (AID 1126).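 Note: printed compound slides probed with Chrdl2 protein at 4 µg/mL for 1 h at 4 C; score merges 667 nm emission intensity with signal to noise over three replicate slides.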 To be noted: small-molecule microarray binding, fluorescence 635 nm; higher = more signal.
Assay [8] addresses Concanavalin-A (Canavalia ensiformis) (UniProt P02866). The assay is described as follows: ConA small-molecule binders, primary screen, artefact control for SMM control protein annotation, biochemical, small-molecule microarray, Alexa647 label, 635 nm (AID 1127).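 Note: z combines 667 nm emission intensity with signal-to-noise across three replicate slides.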 To be noted: ConA-A647 binding fluorescence, higher = more signal.
Assay [9] can be described thus: anti-His antibody binders, primary screen, artefact control for SMM control protein annotation, biochemical, small-molecule microarray, 635 nm fluorescence (AID 1128).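 Note: score merges feature fluorescence with signal-to-noise for each printed compound spot.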 Conditions: anti-His Alexa647 antibody binding, higher = more signal.
The test system of assay [10] is Human papillomavirus type 1a E7 protein (residues 1-88). The assay is described as follows: HPV1a E7 small-molecule binders, primary screen, biochemical, small-molecule microarray, residues 1-88, 635 nm (AID 1129). Conditions: small-molecule microarray binding, fluorescence 635 nm; higher = more signal.
The target of assay [11] is Focal adhesion kinase 1 (Homo sapiens) (UniProt Q05397). Kind of assay: small-molecule microarray binders of FAK, primary screen, biochemical, 635/667 nm fluorescence, BSA, DTT (AID 1130).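 Note: composite of spot emission at 667 nm and signal to noise over triplicate slides.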 To be noted: PTK2 binding, 635 nm fluorescence, higher = more signal.
Sequence of Focal adhesion kinase 1 (Homo sapiens) (Q05397 whole entry, looked up): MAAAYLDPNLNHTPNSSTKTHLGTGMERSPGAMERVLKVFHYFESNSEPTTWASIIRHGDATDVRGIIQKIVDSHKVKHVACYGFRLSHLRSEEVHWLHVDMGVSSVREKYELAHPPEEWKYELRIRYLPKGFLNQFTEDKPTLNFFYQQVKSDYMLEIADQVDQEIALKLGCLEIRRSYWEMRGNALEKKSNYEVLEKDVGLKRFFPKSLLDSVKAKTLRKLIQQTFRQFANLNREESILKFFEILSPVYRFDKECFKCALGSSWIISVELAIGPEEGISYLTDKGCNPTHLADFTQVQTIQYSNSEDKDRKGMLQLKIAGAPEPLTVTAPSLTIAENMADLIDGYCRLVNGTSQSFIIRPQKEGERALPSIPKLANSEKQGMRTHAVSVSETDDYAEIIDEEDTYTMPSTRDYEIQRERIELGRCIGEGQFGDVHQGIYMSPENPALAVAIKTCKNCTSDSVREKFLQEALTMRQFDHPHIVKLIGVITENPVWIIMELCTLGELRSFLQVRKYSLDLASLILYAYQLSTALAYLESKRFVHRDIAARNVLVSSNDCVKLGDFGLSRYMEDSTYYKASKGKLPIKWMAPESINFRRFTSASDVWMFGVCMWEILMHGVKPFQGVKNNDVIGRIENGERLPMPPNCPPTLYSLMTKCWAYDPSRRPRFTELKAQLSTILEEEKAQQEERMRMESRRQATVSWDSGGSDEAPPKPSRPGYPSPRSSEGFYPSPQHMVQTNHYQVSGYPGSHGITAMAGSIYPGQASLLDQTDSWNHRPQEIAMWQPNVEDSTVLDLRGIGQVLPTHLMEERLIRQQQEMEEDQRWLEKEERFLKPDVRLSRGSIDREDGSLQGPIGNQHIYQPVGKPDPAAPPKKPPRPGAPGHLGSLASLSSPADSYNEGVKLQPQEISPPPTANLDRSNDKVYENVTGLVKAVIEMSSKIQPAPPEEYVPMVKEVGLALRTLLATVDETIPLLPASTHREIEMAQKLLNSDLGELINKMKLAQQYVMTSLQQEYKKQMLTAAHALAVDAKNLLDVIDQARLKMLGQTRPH
The subject of assay [12] is Fibrinogen (Alexa647-labelled). Kind of assay: fibrinogen binders on compound microarrays, profiling panel, artefact control for SMM control-protein annotation, biochemical, small-molecule microarray, 635/667 nm fluorescence (AID 1131).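 Note: z-score merges 667 nm fluorescence with per-spot signal-to-noise over triplicate slides.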 Conditions: fibrinogen-A647 binding fluorescence, higher = more signal.
The target in assay [13] is Follistatin (Homo sapiens) (UniProt P19883). Kind of assay: follistatin binders on small-molecule microarrays, primary screen, biochemical, small-molecule microarray, 635/667 nm fluorescence (AID 1132). To be noted: FST binding, 635 nm fluorescence, higher = more signal.
Sequence of Follistatin (Homo sapiens) (P19883 whole entry, looked up): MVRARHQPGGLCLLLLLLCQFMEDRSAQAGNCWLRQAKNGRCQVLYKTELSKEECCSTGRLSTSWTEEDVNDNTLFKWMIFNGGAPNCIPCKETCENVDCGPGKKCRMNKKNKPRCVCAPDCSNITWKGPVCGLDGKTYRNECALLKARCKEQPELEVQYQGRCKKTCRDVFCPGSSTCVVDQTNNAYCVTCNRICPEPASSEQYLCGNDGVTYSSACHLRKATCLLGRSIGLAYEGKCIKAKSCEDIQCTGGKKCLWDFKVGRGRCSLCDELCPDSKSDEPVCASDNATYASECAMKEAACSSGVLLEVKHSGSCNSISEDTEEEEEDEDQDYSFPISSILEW
The target of assay [14] is Fibroblast growth factor 2 (Homo sapiens) (UniProt P09038). The assay is described as follows: FGF2 binders on small-molecule microarrays, primary screen, biochemical, small-molecule microarray, 635/667 nm fluorescence (AID 1133). Conditions: small-molecule microarray binding, FGF2, fluorescence 635/667; higher = more signal.
Sequence of Fibroblast growth factor 2 (Homo sapiens) (P09038 whole entry, looked up): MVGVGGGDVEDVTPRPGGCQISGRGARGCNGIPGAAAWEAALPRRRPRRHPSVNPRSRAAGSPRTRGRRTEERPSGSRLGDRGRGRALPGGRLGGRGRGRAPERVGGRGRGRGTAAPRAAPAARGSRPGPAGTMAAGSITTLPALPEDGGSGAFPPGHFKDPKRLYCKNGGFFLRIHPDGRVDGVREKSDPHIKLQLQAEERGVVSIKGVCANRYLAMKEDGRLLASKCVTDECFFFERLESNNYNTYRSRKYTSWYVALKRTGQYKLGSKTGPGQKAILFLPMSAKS
A short description of assay [15]: mitochondrial membrane potential change in A549 cells, profiling panel, cell-based, JC-1 fluorescence, basal, 24 h, 100 nL (AID 1138).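 Note: A549 lung adenocarcinoma cells under basal conditions with no added stimulus; test concentration not given here.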 Conditions: higher = more signal.
The next assay relates to Lefty1. Kind of assay: Lefty1 binders on small-molecule microarrays, primary screen, biochemical, small-molecule microarray, 635/667 nm fluorescence (AID 1139). Conditions: small-molecule microarray binding, fluorescence 635/667; higher = more signal.
The test system of assay [16] is wheat germ agglutinin (Triticum aestivum), Alexa647-labelled. Kind of assay: wheat germ agglutinin binders on compound microarrays, profiling panel, artefact control for SMM control-protein annotation, biochemical, small-molecule microarray, 635/667 nm fluorescence (AID 1140).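 Note: score merges 667 nm feature emission with signal to noise over triplicate slides.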 To be noted: WGA-A647 binding, 635 nm fluorescence, higher = more signal.
The target of assay [17] is Luciferin 4-monooxygenase (Photinus pyralis) (UniProt P08659). Kind of assay: firefly luciferase enzyme inhibitors, primary screen, biochemical, luminescence, purified enzyme, 2006 set (AID 1141).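 Note: cell-free assay with purified firefly luciferase at 100 ng per well in PBS; test concentration not given here.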 To be noted: SteadyGlo luminescence, 30 min, higher = more signal, called active from +8 up or from −8 down.
Sequence of Luciferin 4-monooxygenase (Photinus pyralis) (P08659 whole entry, looked up): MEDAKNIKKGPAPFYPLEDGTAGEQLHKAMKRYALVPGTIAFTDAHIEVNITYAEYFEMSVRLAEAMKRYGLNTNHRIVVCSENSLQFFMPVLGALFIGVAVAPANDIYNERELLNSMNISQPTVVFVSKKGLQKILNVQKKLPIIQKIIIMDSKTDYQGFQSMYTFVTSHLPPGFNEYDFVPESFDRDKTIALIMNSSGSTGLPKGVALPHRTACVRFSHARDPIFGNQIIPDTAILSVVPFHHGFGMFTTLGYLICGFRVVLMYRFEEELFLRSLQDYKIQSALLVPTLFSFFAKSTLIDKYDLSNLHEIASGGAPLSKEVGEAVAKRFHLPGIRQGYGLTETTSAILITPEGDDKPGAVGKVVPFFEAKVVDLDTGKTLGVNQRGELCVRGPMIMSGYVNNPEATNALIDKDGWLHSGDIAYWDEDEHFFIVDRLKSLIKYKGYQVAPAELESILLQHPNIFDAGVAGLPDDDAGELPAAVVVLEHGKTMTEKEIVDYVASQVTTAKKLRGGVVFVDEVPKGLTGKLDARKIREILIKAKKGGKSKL

Molecules are shown by their SMILES. Activity calls are given as the source filed them.

Sequence of Albumin (Bos taurus) (P02769 whole entry, looked up): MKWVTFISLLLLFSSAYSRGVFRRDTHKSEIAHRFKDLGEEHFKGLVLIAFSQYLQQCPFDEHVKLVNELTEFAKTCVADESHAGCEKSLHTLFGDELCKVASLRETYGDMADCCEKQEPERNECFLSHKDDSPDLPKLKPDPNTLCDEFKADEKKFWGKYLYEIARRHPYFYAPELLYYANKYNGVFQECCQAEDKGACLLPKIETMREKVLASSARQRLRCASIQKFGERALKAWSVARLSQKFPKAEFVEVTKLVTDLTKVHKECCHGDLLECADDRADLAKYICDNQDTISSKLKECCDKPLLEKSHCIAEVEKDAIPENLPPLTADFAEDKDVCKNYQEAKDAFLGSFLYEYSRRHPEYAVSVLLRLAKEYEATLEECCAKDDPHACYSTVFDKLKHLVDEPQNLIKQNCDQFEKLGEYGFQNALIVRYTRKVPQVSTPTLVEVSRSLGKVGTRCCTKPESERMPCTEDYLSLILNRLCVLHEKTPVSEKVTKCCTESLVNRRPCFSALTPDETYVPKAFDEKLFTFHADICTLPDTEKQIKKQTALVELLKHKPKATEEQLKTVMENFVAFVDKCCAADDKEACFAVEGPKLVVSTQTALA
Sequence of Concanavalin-A (Canavalia ensiformis) (P02866 whole entry, looked up): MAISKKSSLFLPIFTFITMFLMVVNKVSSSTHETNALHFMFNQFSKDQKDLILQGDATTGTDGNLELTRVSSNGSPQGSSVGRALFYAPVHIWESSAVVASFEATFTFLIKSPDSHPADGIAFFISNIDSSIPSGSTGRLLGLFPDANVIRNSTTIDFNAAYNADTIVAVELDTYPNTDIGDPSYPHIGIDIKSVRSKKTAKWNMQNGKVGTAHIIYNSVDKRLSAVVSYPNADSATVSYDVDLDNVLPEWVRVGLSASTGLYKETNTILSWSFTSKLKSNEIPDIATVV

Turning to `CC(C)[Si](C#C[Si](C(C)C)(C(C)C)C(C)C)(O[C@H](c1ccccc1)c1cn(Cc2ccccc2)nn1)C(C)C`, the composite z-score in the assay with Albumin (Bos taurus) was -0.0062; in assay [2], 0.143; in assay [3] it was -0.146; in assay [4], 0.237; in [5], -0.366; in assay [6] it was -0.0307. In addition, the composite z-score in the assay with Sam68 (KHDRBS1) turned out to be 1.02; in [7], 0.511; in assay [8] it was 0.135; in assay [9] it was 0.259; in [10], 0.733; in [11], 0.23. Further, the composite z-score in [12] is 0.436; in assay [13], 0.532; in assay [14], 0.2; with Lefty1 it was 0.635; in [16] it was 0.212. For the same compound, the composite Z-score in assay [1] is -0.058 (inactive). In addition, the z-score in assay [15] is 0.238; in [17], 0.87 (inactive).
Consider `COc1cc2c(cc1O)C=[N+](Cc1sc3ccccc3c1Cl)CC2`, for which the composite z-score was 0.606 in the assay with Albumin (Bos taurus); -0.0546 in [2]; -0.0658 in assay [3]; 0.742 in [4]; 0.491 in assay [5]; 0.361 in assay [6]. The composite z-score was -0.291 in the assay with Sam68 (KHDRBS1); 0.496 in [7]; 0.968 in [8]; 0.505 in assay [9]; 0.0341 in [10]; -0.292 in assay [11]. Also, the composite z-score was 0.257 in [12]; 0.609 in assay [13]; 0.182 in assay [14]; 0.0893 with Lefty1; 0.311 in assay [16]. The composite Z-score in assay [1] is 0.0375 (inactive). The results for the z-score in assay [15] and in [17] were -0.571 and 0.5 (inactive), respectively.
For the compound `C#CCN([C@@H](Cc1ccccc1)C(=O)OC)[C@@H](/C=C/C1CC1)[C@H](O)Cc1ccccc1`, the composite z-score in the assay with Albumin (Bos taurus) is 0.801; in [2] it was -0.0984; in assay [3], -0.208; in [4] it was -0.321; in assay [5], -0.0769; in assay [6] it was 0.868. Besides, the composite z-score in the assay on Sam68 (KHDRBS1) was -0.326; in assay [7], 1.16; in [8], -1.5; in assay [9], -0.429; in [10], -0.515; in [11], -0.157. Further, the composite z-score was -0.873 in [12]; 0.722 in assay [13]; -0.0248 in assay [14]; 0.166 in the assay with Lefty1; 0.0211 in assay [16]. In addition, in assay [1], the composite Z-score is -0.275 (inactive). Further, the values for the z-score in assay [15] and in [17] were 3.45 and 0.412 (inactive), respectively.
Turning to `CC(C)[Si]1(C(C)C)OCc2cc(-c3ccc(-c4ccc(Cl)c(Cl)c4)o3)nc(-c3ccccc3)c21`, the composite z-score with Albumin (Bos taurus) was 0.566; in assay [2], -0.235; in assay [3], -0.234; in assay [4] it was -0.895; in assay [5], -0.77; in [6], -0.714. The composite z-score in the assay with Sam68 (KHDRBS1) was -1.53; in assay [7] it was -0.541; in [8], -0.746; in assay [9], -0.534; in assay [10], -1.65; in assay [11], -0.838. Also, the composite z-score in assay [12] was -1.32; in assay [13] it was -0.751; in assay [14], -0.94; with Lefty1, -0.21; in assay [16], -0.0496. Moreover, in [1], the composite Z-score is 0.131 (inactive). The z-score was -0.447 in assay [15] and -1.07 (inactive) in assay [17].
For `CCCCCC1=C2CNC(C)(C(=O)OC)C=C2C(C)C1=O` (stereo not given), the composite z-score in the assay with Albumin (Bos taurus) is 0.673; in [2] it was -0.0716; in assay [3], 0.0414; in assay [4], 0.839; in assay [5], 1.18; in assay [6], 0.947. Further, the composite z-score is -0.868 with Sam68 (KHDRBS1); -0.409 in assay [7]; -1.51 in assay [8]; 1.46 in [9]; -0.575 in assay [10]; -0.108 in [11]. Besides, the composite z-score was -0.833 in [12]; -0.642 in assay [13]; -0.328 in assay [14]; -0.427 with Lefty1; 0.234 in assay [16]. In addition, the composite Z-score in [1] was 0.239 (inactive). Further, the z-score was 1.01 in [15] and 2.31 (inactive) in [17].
